# PMC7862700, “An all-to-all approach to the identification of sequence-specific readers for epigenetic DNA modifications on cytosine”
# Tests used:
# Experiment in all cases: DAPPL (digital affinity profiling via proximity ligation, sequencing); 10 mM Tris-HCl pH 7.5, 50 mM NaCl, 1 mM DTT, 4% glycerol, room temperature, 30 min; GST-TFs on glutathione beads, 16-mer random dsDNA library, 0.1% formaldehyde crosslink after washing; high values mean tight binding
# Conditions in all cases: protein: recombinant; tags: N-terminal GST; dsDNA, one strand shown
# [1] = biological target: T1, ETV2 (Homo sapiens, UniProt O00321 1-342)
# T1 sequence: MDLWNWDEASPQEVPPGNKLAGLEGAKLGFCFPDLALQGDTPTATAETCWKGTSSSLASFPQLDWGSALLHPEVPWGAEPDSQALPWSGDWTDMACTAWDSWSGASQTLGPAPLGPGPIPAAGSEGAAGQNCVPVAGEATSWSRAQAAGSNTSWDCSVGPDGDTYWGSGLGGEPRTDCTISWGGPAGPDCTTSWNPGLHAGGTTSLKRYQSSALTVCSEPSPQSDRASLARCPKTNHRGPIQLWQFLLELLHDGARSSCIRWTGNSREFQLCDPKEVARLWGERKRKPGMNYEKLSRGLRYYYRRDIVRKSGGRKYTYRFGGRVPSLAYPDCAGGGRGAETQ
# Method in brief: (§1)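 Yeast served to express human transcription factors as GST fusions, which were then captured on glutathione beads and labelled with DNA barcodes. Pooled with a tag-only sample, they were incubated with 200 nmole of a 16-mer random double-stranded DNA library for 30 min at room temperature in Tris/NaCl/DTT/glycerol buffer, washed, crosslinked with 0.1% formaldehyde, ligated by proximity, amplified by PCR and sequenced. Dividing each hexamer's read frequency for a factor by its frequency for the tag-only sample gives the binding signal.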
# [2] = biological target: T2, GABPA (Homo sapiens, UniProt Q06546 1-454)
# T2 sequence: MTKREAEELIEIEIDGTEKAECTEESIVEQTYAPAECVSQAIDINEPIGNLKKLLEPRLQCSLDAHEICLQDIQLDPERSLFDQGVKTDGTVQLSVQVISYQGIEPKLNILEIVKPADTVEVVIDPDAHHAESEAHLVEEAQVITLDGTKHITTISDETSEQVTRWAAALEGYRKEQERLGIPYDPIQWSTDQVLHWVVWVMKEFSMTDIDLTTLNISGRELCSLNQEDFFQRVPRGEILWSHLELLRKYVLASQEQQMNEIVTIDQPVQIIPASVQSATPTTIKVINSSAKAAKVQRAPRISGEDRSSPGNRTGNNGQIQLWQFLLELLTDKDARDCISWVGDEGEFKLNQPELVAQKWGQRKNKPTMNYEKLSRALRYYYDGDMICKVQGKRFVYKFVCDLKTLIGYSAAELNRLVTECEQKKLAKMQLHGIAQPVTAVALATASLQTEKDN
# Method in brief: as §1
# [3] = biological target: T3, ELF3 (Homo sapiens, UniProt P78545 1-371)
# T3 sequence: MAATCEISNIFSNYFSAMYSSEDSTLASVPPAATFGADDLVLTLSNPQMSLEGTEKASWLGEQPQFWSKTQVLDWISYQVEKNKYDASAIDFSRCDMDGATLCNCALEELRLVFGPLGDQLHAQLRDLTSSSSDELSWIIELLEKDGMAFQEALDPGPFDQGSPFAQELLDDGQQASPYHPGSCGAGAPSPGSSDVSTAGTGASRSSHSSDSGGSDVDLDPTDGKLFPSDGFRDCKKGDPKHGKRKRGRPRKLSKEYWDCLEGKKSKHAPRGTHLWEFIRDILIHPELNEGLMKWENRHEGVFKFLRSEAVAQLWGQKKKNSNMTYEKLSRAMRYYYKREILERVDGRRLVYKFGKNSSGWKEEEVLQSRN
# Method in brief: as §1
# [4] = biological target: T4, ETV7 (Homo sapiens, UniProt Q9Y603 1-341)
# T4 sequence: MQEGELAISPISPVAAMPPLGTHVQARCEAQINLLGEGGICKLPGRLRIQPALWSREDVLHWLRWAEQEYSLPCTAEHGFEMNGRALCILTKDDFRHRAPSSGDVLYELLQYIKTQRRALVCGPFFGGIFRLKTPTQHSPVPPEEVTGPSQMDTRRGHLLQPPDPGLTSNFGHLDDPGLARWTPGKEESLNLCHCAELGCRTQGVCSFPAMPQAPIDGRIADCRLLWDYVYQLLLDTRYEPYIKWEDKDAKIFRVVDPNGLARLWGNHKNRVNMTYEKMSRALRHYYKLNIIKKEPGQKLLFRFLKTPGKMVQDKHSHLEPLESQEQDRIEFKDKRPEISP
# Method in brief: as §1
# [5] = biological target: T5, EHF (Homo sapiens, UniProt Q9NZC4 1-300)
# T5 sequence: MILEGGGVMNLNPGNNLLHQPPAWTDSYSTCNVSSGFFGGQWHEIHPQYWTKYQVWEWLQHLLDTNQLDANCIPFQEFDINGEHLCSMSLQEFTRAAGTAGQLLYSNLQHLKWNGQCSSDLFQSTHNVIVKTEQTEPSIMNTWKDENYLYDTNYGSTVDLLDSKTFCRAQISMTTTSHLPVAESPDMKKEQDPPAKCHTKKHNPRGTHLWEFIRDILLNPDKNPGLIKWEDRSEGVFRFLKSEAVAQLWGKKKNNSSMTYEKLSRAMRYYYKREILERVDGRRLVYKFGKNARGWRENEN
# Method in brief: as §1
# [6] = biological target: CRX (Homo sapiens, UniProt O43186 1-299)
# Sequence of CRX (O43186 whole entry): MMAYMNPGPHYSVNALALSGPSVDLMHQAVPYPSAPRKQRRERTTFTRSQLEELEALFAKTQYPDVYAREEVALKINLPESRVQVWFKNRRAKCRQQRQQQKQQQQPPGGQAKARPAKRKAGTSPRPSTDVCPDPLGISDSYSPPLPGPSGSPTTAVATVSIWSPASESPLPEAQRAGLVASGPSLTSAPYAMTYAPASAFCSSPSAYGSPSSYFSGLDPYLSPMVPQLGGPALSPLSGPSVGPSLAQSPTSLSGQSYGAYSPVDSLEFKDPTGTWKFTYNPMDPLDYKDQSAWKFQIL
# Method in brief: as §1
# [7] = biological target: T6, ERF (Homo sapiens, UniProt P50548 1-548)
# T6 sequence: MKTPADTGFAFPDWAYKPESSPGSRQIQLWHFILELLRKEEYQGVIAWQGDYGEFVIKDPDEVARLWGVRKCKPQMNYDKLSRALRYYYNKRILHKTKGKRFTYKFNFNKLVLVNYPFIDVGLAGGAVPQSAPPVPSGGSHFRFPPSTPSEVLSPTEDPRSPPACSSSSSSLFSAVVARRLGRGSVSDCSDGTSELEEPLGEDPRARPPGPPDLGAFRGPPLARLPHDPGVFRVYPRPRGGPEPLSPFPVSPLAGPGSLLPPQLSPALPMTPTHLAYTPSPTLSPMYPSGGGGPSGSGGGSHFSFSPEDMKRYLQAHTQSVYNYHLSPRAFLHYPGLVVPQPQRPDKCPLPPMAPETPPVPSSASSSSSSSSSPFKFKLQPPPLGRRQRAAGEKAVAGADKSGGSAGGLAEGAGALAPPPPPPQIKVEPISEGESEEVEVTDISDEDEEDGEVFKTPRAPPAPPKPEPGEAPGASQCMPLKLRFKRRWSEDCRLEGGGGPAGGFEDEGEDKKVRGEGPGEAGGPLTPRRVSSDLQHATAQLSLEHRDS
# Method in brief: as §1
# [8] = biological target: T7, ETV3 (Homo sapiens, UniProt P41162-2 1-143)
# T7 sequence: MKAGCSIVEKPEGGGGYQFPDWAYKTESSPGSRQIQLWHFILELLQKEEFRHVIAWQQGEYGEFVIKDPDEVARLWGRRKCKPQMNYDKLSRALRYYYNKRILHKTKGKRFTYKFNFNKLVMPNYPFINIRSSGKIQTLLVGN
# Method in brief: as §1
# [9] = biological target: ETV6 (Homo sapiens, UniProt P41212 1-452)
# Sequence of ETV6 (P41212 whole entry): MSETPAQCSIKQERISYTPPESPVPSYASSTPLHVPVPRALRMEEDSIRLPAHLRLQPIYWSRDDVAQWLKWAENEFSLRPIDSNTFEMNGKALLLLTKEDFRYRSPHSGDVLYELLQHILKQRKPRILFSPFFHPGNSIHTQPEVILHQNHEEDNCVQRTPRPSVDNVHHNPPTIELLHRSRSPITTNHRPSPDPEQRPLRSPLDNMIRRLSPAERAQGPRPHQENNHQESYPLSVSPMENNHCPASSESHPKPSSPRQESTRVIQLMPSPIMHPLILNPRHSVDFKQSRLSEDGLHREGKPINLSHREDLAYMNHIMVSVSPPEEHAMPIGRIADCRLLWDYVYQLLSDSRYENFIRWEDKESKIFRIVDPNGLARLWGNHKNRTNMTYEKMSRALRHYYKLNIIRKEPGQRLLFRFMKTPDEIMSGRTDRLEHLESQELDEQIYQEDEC
# Method in brief: as §1
# [10] = biological target: SPIB (Homo sapiens, UniProt Q01892 1-262)
# Sequence of SPIB (Q01892 whole entry): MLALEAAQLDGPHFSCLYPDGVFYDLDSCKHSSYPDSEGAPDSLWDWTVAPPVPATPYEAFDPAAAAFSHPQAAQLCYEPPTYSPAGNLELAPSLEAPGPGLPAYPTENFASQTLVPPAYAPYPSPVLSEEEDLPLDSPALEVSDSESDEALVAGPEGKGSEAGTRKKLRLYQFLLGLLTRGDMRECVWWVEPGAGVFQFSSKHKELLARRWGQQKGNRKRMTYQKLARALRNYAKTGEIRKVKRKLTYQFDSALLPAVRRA
# Method in brief: as §1
# [11] = biological target: T8, SPDEF (Homo sapiens, UniProt O95238 1-335)
# T8 sequence: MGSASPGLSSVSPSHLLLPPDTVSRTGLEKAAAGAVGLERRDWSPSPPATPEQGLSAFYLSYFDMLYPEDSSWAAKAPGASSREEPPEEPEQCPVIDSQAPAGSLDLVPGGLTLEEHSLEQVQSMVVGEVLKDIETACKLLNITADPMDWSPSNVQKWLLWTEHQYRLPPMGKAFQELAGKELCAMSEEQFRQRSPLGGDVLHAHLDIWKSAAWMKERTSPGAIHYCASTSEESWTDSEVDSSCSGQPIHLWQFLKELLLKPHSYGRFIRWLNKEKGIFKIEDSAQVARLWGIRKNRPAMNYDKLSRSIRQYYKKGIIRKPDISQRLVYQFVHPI
# Method in brief: as §1
# [12] = biological target: ETV1 (Homo sapiens, UniProt P50549 1-477)
# Sequence of ETV1 (P50549 whole entry): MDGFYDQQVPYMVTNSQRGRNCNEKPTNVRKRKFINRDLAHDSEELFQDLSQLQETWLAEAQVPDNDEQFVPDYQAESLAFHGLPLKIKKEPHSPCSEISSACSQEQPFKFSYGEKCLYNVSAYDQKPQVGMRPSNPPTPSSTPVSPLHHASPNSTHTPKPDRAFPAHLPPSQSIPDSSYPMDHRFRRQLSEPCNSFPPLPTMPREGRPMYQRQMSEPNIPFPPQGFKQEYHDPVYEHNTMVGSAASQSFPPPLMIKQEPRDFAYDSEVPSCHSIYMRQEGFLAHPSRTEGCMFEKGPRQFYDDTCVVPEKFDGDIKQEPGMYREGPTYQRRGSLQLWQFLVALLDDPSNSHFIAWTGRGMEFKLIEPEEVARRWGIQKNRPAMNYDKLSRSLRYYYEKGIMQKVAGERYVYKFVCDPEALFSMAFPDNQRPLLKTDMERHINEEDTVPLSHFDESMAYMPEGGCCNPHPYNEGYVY
# Method in brief: as §1
# [13] = biological target: T9, ETS2 (Homo sapiens, UniProt P15036 1-469)
# T9 sequence: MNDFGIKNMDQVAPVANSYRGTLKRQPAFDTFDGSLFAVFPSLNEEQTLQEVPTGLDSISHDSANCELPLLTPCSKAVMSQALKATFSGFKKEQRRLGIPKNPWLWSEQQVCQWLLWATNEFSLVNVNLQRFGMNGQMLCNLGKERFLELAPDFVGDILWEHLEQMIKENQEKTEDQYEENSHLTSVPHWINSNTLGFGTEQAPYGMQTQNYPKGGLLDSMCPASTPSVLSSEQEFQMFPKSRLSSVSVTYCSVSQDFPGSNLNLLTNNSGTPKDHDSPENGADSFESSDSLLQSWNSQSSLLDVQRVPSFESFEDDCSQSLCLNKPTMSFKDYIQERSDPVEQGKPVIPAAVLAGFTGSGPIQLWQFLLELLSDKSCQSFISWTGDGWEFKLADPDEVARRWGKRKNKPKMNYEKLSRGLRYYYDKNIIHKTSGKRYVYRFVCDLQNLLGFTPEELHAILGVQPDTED
# Method in brief: as §1
# [14] = biological target: T10, ELK3 (Homo sapiens, UniProt P41970 1-407)
# T10 sequence: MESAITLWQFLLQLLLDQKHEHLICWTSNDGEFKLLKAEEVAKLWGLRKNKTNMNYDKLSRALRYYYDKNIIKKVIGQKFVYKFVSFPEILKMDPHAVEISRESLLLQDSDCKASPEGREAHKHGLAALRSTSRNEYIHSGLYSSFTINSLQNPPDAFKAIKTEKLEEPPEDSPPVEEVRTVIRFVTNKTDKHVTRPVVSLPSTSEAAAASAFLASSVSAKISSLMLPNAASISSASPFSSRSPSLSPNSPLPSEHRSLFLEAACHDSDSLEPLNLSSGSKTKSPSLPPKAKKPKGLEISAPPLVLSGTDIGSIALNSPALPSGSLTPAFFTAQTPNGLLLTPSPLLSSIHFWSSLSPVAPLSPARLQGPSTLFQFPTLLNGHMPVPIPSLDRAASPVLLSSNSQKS
# Method in brief: as §1
sequence,measurement,setting,value
AGCCAT,binding signal,[1],"1.02 fold enrichment (6-mer frequency, TF over GST control)"
TGCGTC,binding signal,[2],"1.01 fold enrichment (6-mer frequency, TF over GST control)"
same,binding signal,[1],"1.04 fold enrichment (6-mer frequency, TF over GST control)"
same,binding signal,[3],"1.03 fold enrichment (6-mer frequency, TF over GST control)"
same,binding signal,[4],"1.04 fold enrichment (6-mer frequency, TF over GST control)"
GCGACG,binding signal,[1],"1.15 fold enrichment (6-mer frequency, TF over GST control)"
GCGGCT,binding signal,[5],"1.02 fold enrichment (6-mer frequency, TF over GST control)"
same,binding signal,[1],"1.08 fold enrichment (6-mer frequency, TF over GST control)"
same,binding signal,[6],"1.05 fold enrichment (6-mer frequency, TF over GST control)"
same,binding signal,[7],"1.08 fold enrichment (6-mer frequency, TF over GST control)"
same,binding signal,[8],"1 fold enrichment (6-mer frequency, TF over GST control)"
same,binding signal,[9],"1 fold enrichment (6-mer frequency, TF over GST control)"
AGCAAG,binding signal,[1],"1.02 fold enrichment (6-mer frequency, TF over GST control)"
ACTGGG,binding signal,[1],"1.03 fold enrichment (6-mer frequency, TF over GST control)"
ACCAAG,binding signal,[3],"1.14 fold enrichment (6-mer frequency, TF over GST control)"
TACGGG,binding signal,[3],"1.01 fold enrichment (6-mer frequency, TF over GST control)"
same,binding signal,[7],"1.08 fold enrichment (6-mer frequency, TF over GST control)"
GACCCA,binding signal,[1],"1.09 fold enrichment (6-mer frequency, TF over GST control)"
CGGCAC,binding signal,[2],"1.03 fold enrichment (6-mer frequency, TF over GST control)"
same,binding signal,[10],"1.03 fold enrichment (6-mer frequency, TF over GST control)"
same,binding signal,[3],"1.1 fold enrichment (6-mer frequency, TF over GST control)"
same,binding signal,[11],"1.02 fold enrichment (6-mer frequency, TF over GST control)"
same,binding signal,[4],"1 fold enrichment (6-mer frequency, TF over GST control)"
same,binding signal,[8],"1.03 fold enrichment (6-mer frequency, TF over GST control)"
same,binding signal,[9],"1.02 fold enrichment (6-mer frequency, TF over GST control)"
CCTAGT,binding signal,[3],"1.04 fold enrichment (6-mer frequency, TF over GST control)"
same,binding signal,[12],"1.02 fold enrichment (6-mer frequency, TF over GST control)"
same,binding signal,[7],"1 fold enrichment (6-mer frequency, TF over GST control)"
same,binding signal,[13],"1.06 fold enrichment (6-mer frequency, TF over GST control)"
CTAGTG,binding signal,[3],"1.01 fold enrichment (6-mer frequency, TF over GST control)"
AGGCTA,binding signal,[14],"1.05 fold enrichment (6-mer frequency, TF over GST control)"
same,binding signal,[1],"1 fold enrichment (6-mer frequency, TF over GST control)"
same,binding signal,[6],"1.19 fold enrichment (6-mer frequency, TF over GST control)"
GTATCG,binding signal,[1],"1.09 fold enrichment (6-mer frequency, TF over GST control)"
same,binding signal,[3],"1.13 fold enrichment (6-mer frequency, TF over GST control)"
TGAAGG,binding signal,[10],"1 fold enrichment (6-mer frequency, TF over GST control)"
same,binding signal,[1],"1 fold enrichment (6-mer frequency, TF over GST control)"
CGGACC,binding signal,[1],"1.02 fold enrichment (6-mer frequency, TF over GST control)"
TTGGGA,binding signal,[1],"1.03 fold enrichment (6-mer frequency, TF over GST control)"
same,binding signal,[6],"1.04 fold enrichment (6-mer frequency, TF over GST control)"
